# This is part of a sample that, as a whole, favours compounds with a hit. Of some 83,000 tested, about 20% had one in any assay.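 Method: cells in 96-well plates; compound added at one concentration; 48 h incubation; percent growth measured; values under 10 scored active.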 A number with no mark means an inactive call. Calls of active or inactive are those of the source.
# Test system: TK-10 renal
# Test: NCI-60 one-dose screen, 48 h (100 = growth as untreated, 0 = no growth, -100 = all killed)
# Settings: 10 µM unless noted
# Description: Growth inhibition of the TK-10 human tumor cell line is measured as a screen for anti-cancer activity. Cells are grown in 96 well plates and exposed to the test compound for 48 hours. Compounds are tested at a single concentration, which is 10^-5 M for most compounds. The reported endpoint is percent growth (GI% or GIPRCNT), where numbers from 0 - 100% represent growth inhibition, and numbers from -100% - 0 represent cell death. For example, a value of 40 represents 60% growth inhibition. A value of 0 means no net growth occurred over the course of the experiment. A value of -40 indicates 40% of cells at the beginning of the experiment died by the end of the experiment. A value of -100 means all cells are dead at the end of the experiment.
# NCI-60 Human Tumor Cell Lines Screen was performed using the standard one-dose NCI protocol, which is described in more detail at https://dtp.cancer.gov/discovery_development/nci-60/default.htm.
# Compounds with GIPRCNT values below 10 were considered active. Activity score was based on GIPRCNT using the following formula: […]
# Score is 0 for GIPRCNT values of 100 or above, 50 for GIPRCNT values of 0, and 100 for GIPRCNT values of -100.
row,Compound,growth
1,CN1COc2ccc3ccccc3c2C1,105%
2,CC[C@@H]1OC(=O)[C@H](C)[C@@H](O[C@H]2C[C@@](C)(OC)[C@@H](O)[C@H](C)O2)[C@H](C)[C@@H](O[C@@H]2O[C@H](C)C[C@H](N(C)C)[C@H]2O)[C@](C)(O)C[C@@H](C)[C@@H]2N[C@@H](COCCOC)O[C@H]([C@H]2C)[C@]1(C)O,119%
3,O=NC1CC=CCC1c1ccccc1 (stereo not given),103%
4,CCOC(=O)c1c(NC(=O)C2CCCCC2C(=O)O)sc2c1CCCC2 (stereo not given),113%
5,O=C(O)c1ccc(NC(=O)c2cccc(Nc3ccnc(C(F)(F)F)c3)c2)cc1,97.8%
6,O=C(/C=C/c1cc2ccccc2[nH]c1=O)c1ccc(O)cc1,50.1%
7,CCN(CC)c1ccc(N=Nc2cc(Cl)ccc2Cl)c(NC(=O)CCC(=O)O)c1,121%
8,O=C(N1CCC(CN=c2cc3n(-c4ccc(Cl)cc4)c4ccccc4nc-3cc2Nc2ccc(Cl)cc2)CC1)N1CC1,-42.9% (active)
9,CO[C@H]1/C=C/O[C@@]2(C)Oc3c(C)c(O)c4c(O)c(c(/C=N/N5CCN(C)CC5)c(O)c4c3C2=O)NC(=O)/C(C)=C\C=C\C(C)[C@H](O)[C@@H](C)[C@@H](O)[C@@H](C)[C@@H](OC(C)=O)[C@@H]1C (stereo not given in full),98.6%
10,COc1cc(OC)c2sc(-c3ccc(-n4cncc4-c4ccc(N)cc4)cc3)nc2c1,70%
11,O=[N+]([O-])c1ccc(Oc2cccc(C(F)(F)F)c2)c([N+](=O)[O-])c1,11.2%
12,O=C1NCN(CCO)CN1,107%
13,C=CCCCCCCCCC(=O)[O][Sn]([CH2]CCC)([CH2]CCC)[CH2]CCC,-92.2% (active)
14,O=C1/C(=N/O)CCc2ccccc21,151%
15,CSc1ncc2ncn(C3OC(CO)C(O)C3O)c2n1 (stereo not given),122%
16,C/C(=C\CCc1ccoc1)CC/C=C(\C)CCCN1CCC(CO)CC1,97.2%
17,C[C@]12CC[C@@H]3c4ccc(O)cc4CC[C@H]3[C@@H]1CC[C@@H]2NS(=O)(=O)c1cccc(Br)c1,75.4%
18,CC12CCC3C(CCC4CC(=O)/C(=C\O)CC43C)C1CCC(=O)O2 (stereo not given),115%
19,O=C(c1ccccc1)c1ccccc1Cl,94.6%
20,COc1cc(C2C=C(c3ccc(C)cc3)Nc3nc(SC)[nH]c(=O)c32)ccc1Oc1ccnc2cc(Cl)ccc12 (stereo not given),78.2%

row,Compound,growth
1,Cc1nn(-c2ccccc2)c2c1oc(=O)c1cc(Cl)ccc12,111%
2,CCOC(=O)C1=C(C)N2C(=NC3=C(CCC/C3=C\c3ccc(Cl)cc3)C2c2ccc(Cl)cc2)S1 (stereo not given),58.2%
3,CCCCCCCCSc1ncnc2c1ncn2CO,89.9%
4,COc1ccc(C(=O)Nc2nc(-c3ccc(Cl)cc3)cs2)cc1,122%
5,CN=C(NC)N/N=C(C)\C=N\NC(=NC)NC,127%
6,CCN(CC)CCOc1ccc(C2=C(c3ccccc3)CCc3cc(OC)ccc32)cc1,-21.1% (active)
7,CCC(CC)NCCCCCNc1cc(OC)cc2cccnc12,83.5%
8,CN(C)c1nc(N)nc(Cn2c(-c3nonc3N)nc3ccccc32)n1,107%
9,O=C(CCc1nnc2sc(-c3ccc(Cl)cc3Cl)nn12)c1nc2ccccc2[nH]1,-83.2% (active)
10,CN(C)c1nc(-c2ccco2)n2nc(-c3ccco3)cc2n1,90.3%
11,CCC1=C(c2ccc(OC)cc2)C(C)Oc2cc(OC(C)=O)ccc21 (stereo not given),98.6%
12,COC(=O)[C@]12CC[C@@H](C)[C@H](C)[C@@H]1C1=CC[C@@H]3[C@@]4(C)C=C(O)C(=O)[C@@]5(C)COC(=C54)C[C@@]3(C)[C@]1(C)CC2,-62.3% (active)
13,Fc1ccc(-c2nnc(/C=C/c3cn(-c4ccccc4)nc3-c3ccccc3)o2)cc1,107%
14,CCSc1nnc2n(Cc3ccccc3)c(=O)c3c(C)c(C(N)=O)sc3n12,111%
15,CCN(CC)CCCCNc1c2ccccc2[n+](C)c2c1[nH]c1ccccc12,-12.1% (active)
16,Cc1nc2c(O)cccc2cc1CO,168%
17,COc1ccc(-c2c3c(nn2-c2ccc(N)cc2)CCc2cnoc2-3)cc1OC,88.5%
18,C/C(=N\N1CC(=O)NC1=O)c1ccc([N+](=O)[O-])o1,105%
19,CN(CC(=O)Nc1nc2ccccc2[nH]1)S(=O)(=O)c1ccc(Cl)cc1,118%
20,CCN1C(=O)c2ccc3c4c(ccc(c24)C1=O)C(=O)N(CCCNCc1ccccc1OC)C3=O,-28.3% (active)
